Assay results as given in PubChem BioAssay.
Active and inactive are the calls of the source.

Key:
[1] = binders of probe aFSTL3 on microarray, primary screen, stem cell growth factor project, biochemical, small-molecule microarray, fluorescence 635/667 (AID 1064); conditions: higher = more signal;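 note: measures binding of the biotinylated anti-FSTL3 antibody to printed compounds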
[2] = binders from COS7 lysate, DM2A8 probe, primary screen, torsin A project, cell lysate, small-molecule microarray, fluorescence 635/667 (AID 1065); conditions: higher = more signal, COS7 lysate expressing mutant human TOR1A
[3] = binders of probe aFGF2 on microarray, primary screen, stem cell growth factor project, biochemical, small-molecule microarray, fluorescence 635/667 (AID 1067); conditions: higher = more signal;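 note: measures binding of biotinylated aFGF2 protein to printed compounds on slides; z-score merges feature fluorescence and signal-to-noise across triplicate slides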
[4] = binders of probe aFGF10 on microarray, primary screen, stem cell growth factor project, biochemical, small-molecule microarray, fluorescence 635/667 (AID 1071); conditions: higher = more signal;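 note: score merges 667 nm spot intensity and signal to noise from triplicate slides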
[5] = target: Neurogenic locus notch homolog protein 2 (Homo sapiens) (UniProt Q04721); experiment: Notch2 binders on small-molecule microarrays, primary screen, biochemical, small-molecule microarray, 635 nm fluorescence, stem cell growth factors (AID 1073); conditions: Notch2 binding, higher = more signal
[6] = target: Pro-neuregulin-1, membrane-bound isoform (Homo sapiens) (UniProt Q02297); experiment: NRG1 binders on small-molecule microarrays, primary screen, psychiatric disease protein project, biochemical, small-molecule microarray, fluorescence 635/667 (AID 1075); conditions: NRG1 binding, 635 nm fluorescence, higher = more signal;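 note: score combines 667 nm spot fluorescence with signal to noise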
[7] = tested on: Neuregulin-1 EGF-like domain; experiment: binders of neuregulin-1 EGF-like domain, primary screen, biochemical, small-molecule microarray, 635 nm fluorescence (AID 1081); conditions: small-molecule microarray binding, higher = more signal;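 note: binding of the protein to compounds printed on small-molecule microarray slides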
[8] = FRG1 promoter luciferase signal modulators, primary screen, FRG1 inhibition for FSHD, cell-based, C2C12 myotubes, firefly/Renilla luciferase, luminescence (AID 1084); conditions: higher = more signal, called active from +8 up or from −8 down
[9] = binders of probe aFST on microarray, primary screen, stem cell growth factor project, biochemical, small-molecule microarray, fluorescence 635/667 (AID 1086); conditions: higher = more signal;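 note: score merges 667 nm fluorescence with signal-to-noise of each printed compound spot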
[10] = binders of probe aHhip on microarray, primary screen, stem cell growth factor project, biochemical, small-molecule microarray, fluorescence 635/667 (AID 1087); conditions: higher = more signal;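 note: score merges spot fluorescence at 667nm with spot signal to noise ratio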

Chain of Pro-neuregulin-1, membrane-bound isoform (Homo sapiens) (Q02297 whole entry, looked up, the tested form may be a part, canonical isoform): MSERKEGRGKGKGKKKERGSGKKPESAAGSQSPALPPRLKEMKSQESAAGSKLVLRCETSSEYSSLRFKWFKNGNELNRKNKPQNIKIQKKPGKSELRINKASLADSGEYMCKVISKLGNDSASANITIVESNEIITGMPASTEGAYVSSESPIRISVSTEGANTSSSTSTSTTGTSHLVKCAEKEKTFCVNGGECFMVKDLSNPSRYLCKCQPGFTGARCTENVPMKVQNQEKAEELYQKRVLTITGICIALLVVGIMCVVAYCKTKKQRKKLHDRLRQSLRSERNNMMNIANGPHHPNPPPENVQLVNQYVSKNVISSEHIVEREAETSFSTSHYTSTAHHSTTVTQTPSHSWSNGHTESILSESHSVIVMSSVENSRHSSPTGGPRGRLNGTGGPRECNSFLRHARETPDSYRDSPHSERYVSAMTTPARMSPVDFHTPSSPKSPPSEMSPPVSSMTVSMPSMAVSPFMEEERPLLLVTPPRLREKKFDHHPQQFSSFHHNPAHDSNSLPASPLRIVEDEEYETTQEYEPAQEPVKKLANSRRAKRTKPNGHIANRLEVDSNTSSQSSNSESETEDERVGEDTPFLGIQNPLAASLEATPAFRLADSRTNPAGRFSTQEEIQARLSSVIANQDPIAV
Chain of Neurogenic locus notch homolog protein 2 (Homo sapiens) (Q04721 whole entry, looked up, canonical isoform): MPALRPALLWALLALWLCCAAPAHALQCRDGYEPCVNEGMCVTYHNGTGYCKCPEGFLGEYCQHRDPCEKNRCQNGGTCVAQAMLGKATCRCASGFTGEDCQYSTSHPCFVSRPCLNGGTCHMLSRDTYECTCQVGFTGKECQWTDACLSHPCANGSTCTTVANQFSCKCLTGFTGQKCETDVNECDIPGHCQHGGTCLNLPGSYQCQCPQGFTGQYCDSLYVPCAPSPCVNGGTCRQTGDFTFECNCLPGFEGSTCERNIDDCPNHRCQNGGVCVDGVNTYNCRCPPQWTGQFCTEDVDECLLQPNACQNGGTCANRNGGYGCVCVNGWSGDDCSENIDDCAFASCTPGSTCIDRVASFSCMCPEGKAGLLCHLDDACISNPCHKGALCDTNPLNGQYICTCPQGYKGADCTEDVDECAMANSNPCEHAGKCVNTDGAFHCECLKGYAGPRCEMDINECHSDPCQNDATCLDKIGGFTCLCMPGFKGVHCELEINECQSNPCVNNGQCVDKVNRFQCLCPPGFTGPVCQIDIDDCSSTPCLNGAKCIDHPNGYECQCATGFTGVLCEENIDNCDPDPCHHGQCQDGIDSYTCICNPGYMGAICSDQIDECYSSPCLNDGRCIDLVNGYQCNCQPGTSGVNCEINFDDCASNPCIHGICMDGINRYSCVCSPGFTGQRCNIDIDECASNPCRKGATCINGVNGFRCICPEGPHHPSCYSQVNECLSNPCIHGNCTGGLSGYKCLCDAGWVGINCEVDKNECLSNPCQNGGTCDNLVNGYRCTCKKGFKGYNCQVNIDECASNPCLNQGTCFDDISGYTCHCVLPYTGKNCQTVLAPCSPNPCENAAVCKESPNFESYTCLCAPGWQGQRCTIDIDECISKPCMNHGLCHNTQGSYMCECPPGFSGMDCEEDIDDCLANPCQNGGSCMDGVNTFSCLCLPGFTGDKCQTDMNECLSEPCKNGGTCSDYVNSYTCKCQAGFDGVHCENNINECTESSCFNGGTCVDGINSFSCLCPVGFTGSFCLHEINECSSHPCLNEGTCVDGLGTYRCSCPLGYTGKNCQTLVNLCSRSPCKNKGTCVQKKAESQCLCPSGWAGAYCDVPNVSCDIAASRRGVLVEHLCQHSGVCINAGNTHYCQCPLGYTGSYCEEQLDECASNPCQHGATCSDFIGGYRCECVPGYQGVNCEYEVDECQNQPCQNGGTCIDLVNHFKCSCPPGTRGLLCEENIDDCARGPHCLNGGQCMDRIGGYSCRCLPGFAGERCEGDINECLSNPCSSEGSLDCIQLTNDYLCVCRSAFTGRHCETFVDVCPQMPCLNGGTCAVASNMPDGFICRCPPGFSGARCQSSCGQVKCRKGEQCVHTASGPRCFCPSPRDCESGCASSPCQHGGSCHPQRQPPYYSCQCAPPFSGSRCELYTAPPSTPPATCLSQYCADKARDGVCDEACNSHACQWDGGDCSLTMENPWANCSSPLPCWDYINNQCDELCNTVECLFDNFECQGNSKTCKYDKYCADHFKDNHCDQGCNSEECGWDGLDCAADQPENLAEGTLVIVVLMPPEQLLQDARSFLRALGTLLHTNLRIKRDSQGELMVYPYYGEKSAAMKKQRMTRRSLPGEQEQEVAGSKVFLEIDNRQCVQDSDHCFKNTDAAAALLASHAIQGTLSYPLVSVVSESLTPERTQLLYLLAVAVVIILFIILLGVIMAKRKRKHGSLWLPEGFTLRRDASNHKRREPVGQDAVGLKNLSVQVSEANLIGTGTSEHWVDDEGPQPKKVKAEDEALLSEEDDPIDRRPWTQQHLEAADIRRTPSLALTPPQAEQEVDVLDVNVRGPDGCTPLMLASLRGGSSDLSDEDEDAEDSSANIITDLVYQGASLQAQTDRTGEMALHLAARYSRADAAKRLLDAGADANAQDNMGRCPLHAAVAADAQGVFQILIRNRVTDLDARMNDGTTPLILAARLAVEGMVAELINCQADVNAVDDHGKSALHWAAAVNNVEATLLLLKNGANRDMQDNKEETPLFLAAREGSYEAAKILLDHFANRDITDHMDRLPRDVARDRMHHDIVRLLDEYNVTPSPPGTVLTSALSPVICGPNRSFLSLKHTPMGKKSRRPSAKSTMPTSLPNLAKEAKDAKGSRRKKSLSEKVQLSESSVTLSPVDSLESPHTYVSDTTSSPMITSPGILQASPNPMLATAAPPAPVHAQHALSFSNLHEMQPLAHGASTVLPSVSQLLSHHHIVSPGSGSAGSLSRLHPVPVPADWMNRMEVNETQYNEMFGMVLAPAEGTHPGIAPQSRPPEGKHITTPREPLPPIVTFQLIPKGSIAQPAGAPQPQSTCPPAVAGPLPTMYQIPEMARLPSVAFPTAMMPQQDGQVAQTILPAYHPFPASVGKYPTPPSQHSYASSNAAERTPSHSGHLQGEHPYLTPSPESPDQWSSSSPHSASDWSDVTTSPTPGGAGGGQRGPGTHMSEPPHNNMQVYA

| SMILES | composite z-score [1] | composite z-score [2] | composite z-score [3] | composite z-score [4] | composite z-score [5] | composite z-score [6] | composite z-score [7] | z-score [8] | composite z-score [9] | composite z-score [10] |
| --- | --- | --- | --- | --- | --- | --- | --- | --- | --- | --- |
| CCCCC(=C=CC[C@H](O)c1cccc(OCCO)c1)C[C@H](O)c1cc(Cl)cc(Cl)c1O | -0.288 | -0.027 | -0.0376 | 0.526 | -0.107 | 0.665 | 0.616 | -1.64 (inactive) | 0.137 | -0.197 |
| CO[C@H]1O[C@H](CO)[C@@H](OC(=O)Nc2cccc(F)c2)[C@H](OC(=O)c2cc3ccccc3[nH]2)[C@H]1OC(=O)c1cc2ccccc2[nH]1 | -0.277 | -0.108 | -0.0355 | 0.463 | -0.0665 | 1.33 | 0.24 | -1.46 (inactive) | -0.238 | -0.0726 |
| CC[C@@H](O[Si](C#C[Si](C(C)C)(C(C)C)C(C)C)(C(C)C)C(C)C)c1cn(Cc2cccc(Cl)c2)nn1 | -0.385 | 0.6 | -0.0594 | 0.238 | 0.863 | -0.019 | 0.69 | -0.0554 (inactive) | 0.197 | -0.0003 |
| C=CCNC(=O)[C@@H]1[C@H]2C(=O)O[C@H](c3ccccc3)[C@H](c3ccccc3)N2[C@H](c2ccc(OCCO)cc2)[C@@]12C(=O)Nc1ccc(C#CCNC(N)=O)cc12 | 0.18 | -0.262 | -0.22 | 0.169 | -1.01 | 0.43 | 0.184 | 0.243 (inactive) | 0.675 | -0.191 |
| C=C(/C=C\CNS(=O)(=O)c1ccc(C)cc1)[C@H](O)[C@H]1CCCN1S(=O)(=O)c1ccccc1[N+](=O)[O-] | -0.0107 | 0.014 | -0.114 | 0.108 | 0.361 | 0.618 | 0.577 | -4.49 (inactive) | -0.105 | 0.0373 |
| COC(=O)c1c2oc(c1C(=O)OC)C(=O)N[C@H](Cc1ccccc1)Cn1cc(nn1)C1(CCCCC1)NC(=O)N[C@H](CO)CC2 | -0.194 | 0.112 | -0.0561 | 0.399 | -0.0222 | 0.657 | 0.647 | -1.12 (inactive) | -0.259 | -0.0102 |
| C=CCOC(=O)[C@@H]1[C@H]2C(=O)O[C@H](c3ccccc3)[C@H](c3ccccc3)N2[C@H](c2ccc(OCCOC(=O)[C@H]3C[C@H]4C(=O)N[C@@H](CCCCN(C)C)C(=O)N4[C@H]3c3cccc(OCCO)c3)cc2)[C@@]12C(=O)Nc1ccccc12 | 1.24 | 0.596 | 0.031 | -0.629 | -1.13 | 1.96 | 0.815 | 1.02 (inactive) | -0.651 | -0.166 |
| C=CC[C@]1(C(=O)NCCN2CCOCC2)N=C(c2ccc(OCCCO)cc2)O[C@H]1c1ccccc1 | -0.038 | 0.422 | -0.0691 | 0.571 | 0.862 | 0.0304 | 1.25 | 1.37 (inactive) | 1.18 | -0.479 |
| C=CCC(OC(C)=O)[C@@H]1[C@@H](N(Cc2ccc(-c3ccccc3)cc2)C(=O)Cc2ccc(OC)cc2)c2cc(OCCCO)ccc2N1C(=O)Cc1ccc(OC)cc1 (stereo not given in full) | 0.169 | 0.414 | -0.0363 | 0.479 | -0.076 | 0.851 | 0.0142 | -1.5 (inactive) | 0.195 | 0.411 |
| COCCOC(=O)N1C(=O)[C@@]2(c3ccccc31)[C@H](C(=O)Nc1nc3ccccc3s1)[C@H]1C(=O)O[C@H](c3ccccc3)[C@H](c3ccccc3)N1[C@@H]2c1ccccc1OCCO | 0.451 | 0.0049 | -0.0036 | 0.798 | 1.15 | 1.05 | 1.2 | 2.13 (inactive) | 0.318 | 0.157 |
| C=C[C@H](C)[C@@H](OC(=O)Nc1ccc(SC)cc1)c1ccc(OCCO)cc1 | 0.169 | 0.378 | -0.0408 | 0.0044 | -0.421 | 0.99 | 1.26 | 5.34 (inactive) | 0.0372 | -0.264 |
| CC[C@@H](O[Si](C#C[Si](C(C)C)(C(C)C)C(C)C)(C(C)C)C(C)C)c1cn([C@H](C)c2ccccc2)nn1 | -0.51 | 0.488 | -0.0797 | 0.663 | 0.728 | 0.284 | 0.739 | -0.0777 (inactive) | 0.129 | 0.115 |
| CC(C)C[C@@H]1NC(=O)[C@H]2C[C@@H](C(=O)O)[C@@H](c3cccc(OCCO)c3)N2C1=O | 0.885 | 1.76 | -0.083 | -0.0367 | -0.26 | 1.61 | 1.48 | 7.43 (inactive) | 0.108 | 0.129 |
| C[C@]12C(=O)N(CCO)[C@@H]3C(=O)N(c4ccc(Cl)cc4)CC=CC31O[C@@H]1/C=C\CCCOC(=O)C12 (stereo not given in full) | 0.721 | -0.581 | -0.0985 | -0.986 | -0.759 | 1.12 | 0.0495 | 0.868 (inactive) | -0.599 | -0.132 |
| O=C1O[C@@H](c2ccccc2)[C@@H](c2ccccc2)N2[C@@H](c3ccccc3OCCO)[C@]3(C(=O)Nc4ccc(C#CC5(O)CCCCCC5)cc43)[C@@H](C(=O)N3CCCCCCC3)[C@H]12 | 4.04 | 2.44 | 1.08 | 1.47 | 1.89 | 2.67 | 1.4 | -1.05 (inactive) | 3.81 | 3.97 |
| CS(=O)(=O)CCOC(=O)C1=CC(CCCO)=CC(C2CC2)N(Cc2sc3ccccc3c2Cl)C=C1C(=O)OCCS(C)(=O)=O (stereo not given) | -0.143 | 0.0105 | 0.0498 | 0.4 | 1.36 | 1.92 | 1.18 | -0.133 (inactive) | 0.903 | -0.134 |
| CN(C)CCCCNC(=O)[C@H]1C[C@H]2C(=O)N[C@@H](CCCCN(C)C)C(=O)N2[C@H]1c1ccc(O)cc1 | -0.162 | 0.857 | -0.215 | 0.301 | -0.0742 | -0.121 | 0.763 | -0.354 (inactive) | -0.349 | -0.16 |
| CC[C@@H](O[Si](C#C[Si](C(C)C)(C(C)C)C(C)C)(C(C)C)C(C)C)c1cn([C@H](CO)Cc2ccccc2)nn1 | -0.48 | 0.111 | -0.187 | 0.686 | 0.929 | 0.0252 | 0.846 | 0.355 (inactive) | 0.547 | -0.0994 |
| CN1C(=O)C2C=CC(C(O)c3cccs3)N(N(c3ccccc3)c3ccccc3)C2C1=O (stereo not given) | -0.128 | -0.493 | 0.0472 | 0.272 | 1.1 | 1.19 | 1.21 | -0.179 (inactive) | 0.379 | -0.0645 |
| CC(C)c1ccc(NN2C(C(O)C(C)c3ccccc3)C=CC3C(=O)N(c4ccccc4)C(=O)C32)cc1 (stereo not given) | 1.31 | 1.04 | 0.51 | 1.08 | 1.71 | 2.09 | 1.12 | -0.632 (inactive) | 1.97 | -0.12 |
| O=C1O[C@H](c2ccccc2)[C@H](c2ccccc2)N2[C@H]1[C@@H](C(=O)O)[C@]1(C(=O)Nc3ccc(C#CC4(O)CCCCCC4)cc31)[C@H]2c1ccccc1OCCO | -0.304 | 1.43 | 0.0322 | 0.85 | 1.11 | 0.278 | 1.19 | -0.283 (inactive) | 0.39 | 0.781 |
| [N-]=[N+]=NCc1ccccc1[C@H]1OC(c2ccc(OCCCO)cc2)=N[C@@]1(CCS(=O)(=O)c1ccccc1)C(=O)O | 0.0191 | 0.401 | -0.0087 | 0.135 | 1.21 | 1.01 | 0.19 | 6.44 (inactive) | 0.785 | 0.0881 |
